# Laboratory results from PubChem BioAssay (NCI).
# Compounds without any hit were thinned out: in the full panel of roughly 79,000, 15% have a hit. A number with no mark means an inactive call. The source made the active and inactive calls. No stated cut-off is given here; in the data, active means growth inhibition above about 70%; inactive means the rest.
# Assays:
# [1] = NCI Yeast Anticancer Drug Screen. Data for the rad18 strain (AID 177); conditions: S. cerevisiae rad18 mutant growth inhibition, hits give high values
# How it was run: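 Inhibition values reflect reduced yeast growth compared with vehicle-treated controls, using a strain engineered with a DNA damage repair defect.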
# [2] = NCI Yeast Anticancer Drug Screen. Data for the wt1 strain (AID 149);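 further: 0% = growth of vehicle-treated wt1 cultures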; conditions: S. cerevisiae wt1 strain (SPY 50644) growth inhibition, hits give high values
# How it was run: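 Measured: growth of wt1 yeast under compound versus vehicle treatment, reported as inhibition.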
# [3] = NCI Yeast Anticancer Drug Screen. Data for the rad50EPP+ strain (AID 151);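 further: 0% = growth of vehicle-treated control cultures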; conditions: S. cerevisiae rad50 mutant strain, hits give high values
# How it was run: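 Strain rad50EPP+; compound exposure; % growth inhibition vs vehicle.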
# [4] = NCI Yeast Anticancer Drug Screen. Data for the mgt1 strain (AID 153); conditions: S. cerevisiae mgt1 mutant growth inhibition, hits give high values
# How it was run: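 Read-out: yeast growth inhibition vs vehicle control. Strain mgt1, drawn from a panel altered in DNA damage repair or cell cycle control.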
# [5] = NCI Yeast Anticancer Drug Screen. Data for the rad50 strain (AID 155);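 further: 0% = growth of vehicle-only cultures of the same strain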; conditions: S. cerevisiae rad50 strain growth inhibition, hits give high values
# How it was run: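 Growth of the mutant yeast was measured after compound exposure and referenced to vehicle-treated cultures.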
# [6] = NCI Yeast Anticancer Drug Screen. Data for the mec2-1 strain (AID 157); conditions: S. cerevisiae mec2-1 strain, hits give high values
# How it was run: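 Cells of the genetically defined mec2-1 yeast strain are incubated with test compound. Inhibition of growth is calculated against vehicle-treated controls.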
# [7] = NCI Yeast Anticancer Drug Screen. Data for the rad14 strain (AID 159);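 further: 0% = growth of vehicle-treated control cultures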; conditions: S. cerevisiae rad14 strain growth inhibition, hits give high values
# How it was run: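 Here, inhibition of yeast growth was measured after compound exposure, using a strain with a genetic defect in DNA damage repair and vehicle-treated cultures as the reference.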
# [8] = NCI Yeast Anticancer Drug Screen. Data for the sgs1 mgt1 strain (AID 161);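 further: 0% = growth of cultures given vehicle only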; conditions: S. cerevisiae sgs1 mgt1 strain, hits give high values
# How it was run: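 Read-out: growth inhibition vs vehicle controls. Cells: mutant yeast strain deficient in DNA damage repair.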
# [9] = NCI Yeast Anticancer Drug Screen. Data for the CLN2oe strain (AID 163);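 further: 0% = growth of vehicle-only control cultures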; conditions: S. cerevisiae CLN2oe strain, hits give high values
# How it was run: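 Strain altered in cell-cycle control, incubated with compound; growth compared to solvent-treated controls.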
# [10] = NCI Yeast Anticancer Drug Screen. Data for the cln2 rad14 strain (AID 165);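 further: 0% = growth equal to vehicle treated cultures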; conditions: S. cerevisiae cln2 rad14 strain, hits give high values
# How it was run: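 The screen exposed genetically defined yeast (cln2 rad14) to test compounds and scored growth inhibition relative to vehicle-treated controls.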
# [11] = NCI Yeast Anticancer Drug Screen. Data for the bub3 strain (AID 167); conditions: S. cerevisiae bub3 mutant strain, hits give high values
# How it was run: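 Whole-cell yeast assay. The mutant strain was incubated with compounds, and growth inhibition was determined by comparison with vehicle-treated cells.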
# [12] = NCI Yeast Anticancer Drug Screen. Data for the wt2 strain (AID 169);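 further: 0% = growth of vehicle-treated yeast cultures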; conditions: S. cerevisiae wt2 strain growth inhibition, hits give high values
# How it was run: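 Steps: yeast strain treated with compound; growth recorded; inhibition calculated relative to cultures given vehicle alone.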
# [13] = NCI Yeast Anticancer Drug Screen. Data for the mlh1 strain (AID 171);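 further: 0% = growth of vehicle-treated control cultures of the same strain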; conditions: S. cerevisiae mlh1 strain growth inhibition, hits give high values
# How it was run: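 Yeast screen: mutant strain plus compound, growth scored against vehicle control wells.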
# [14] = NCI Yeast Anticancer Drug Screen. Data for the sgs1 strain (AID 173);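 further: 0% = growth of vehicle-only control cultures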; conditions: S. cerevisiae sgs1 mutant, hits give high values
# How it was run: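 Inhibition of yeast growth served as the measure. The mutant strain was treated with each compound, and growth was normalised to cultures receiving vehicle alone.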
# [15] = NCI Yeast Anticancer Drug Screen. Data for the mlh1 rad18 strain (AID 175); conditions: S. cerevisiae mlh1 rad18 strain growth inhibition, hits give high values
# How it was run: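 Compound-treated yeast growth, normalised to vehicle controls. Strain bears defined DNA repair mutations.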
# [16] = at 5.0 µM (retest, dose inferred, filed as 0.5)
# [17] = at 50.0 µM (retest, dose inferred, filed as 5.0)
smiles,measurement,setting,value
Nc1ccc(S(=O)(=O)Nc2nc3c(c(=O)[nH]2)CCCC3)cc1,growth inhibition,[1]; at 11.0 µM,85% (active)
same,growth inhibition,[1]; at 33.0 µM,99% (active)
same,growth inhibition,[1]; at 100.0 µM,99% (active)
NC(N)=NC(N)=Nc1ccccc1 (tested in a mixture with another compound),growth inhibition,[2]; at 1.2 µM,-1%
same,growth inhibition,[2]; at 3.7 µM,-1%
same,growth inhibition,[2]; at 11.0 µM,0%
same,growth inhibition,[2]; at 33.0 µM,11%
same,growth inhibition,[2]; at 100.0 µM,32%
same,growth inhibition,[3]; at 1.2 µM,-1%
same,growth inhibition,[3]; at 3.7 µM,-2%
same,growth inhibition,[3]; at 11.0 µM,-16%
same,growth inhibition,[3]; at 33.0 µM,-9%
same,growth inhibition,[3]; at 100.0 µM,18%
same,growth inhibition,[4]; at 1.2 µM,-1%
same,growth inhibition,[4]; at 3.7 µM,-2%
same,growth inhibition,[4]; at 11.0 µM,0%
same,growth inhibition,[4]; at 33.0 µM,6%
same,growth inhibition,[4]; at 100.0 µM,41%
same,growth inhibition,[5]; at 1.2 µM,2%
same,growth inhibition,[5]; at 3.7 µM,-3%
same,growth inhibition,[5]; [16],-2%
same,growth inhibition,[5]; at 11.0 µM,1%
same,growth inhibition,[5]; at 33.0 µM,1%
same,growth inhibition,[5]; [17],7%
same,growth inhibition,[5]; at 50.0 µM,56.6%
same,growth inhibition,[5]; at 100.0 µM,55%
same,growth inhibition,[6]; at 1.2 µM,3%
same,growth inhibition,[6]; at 3.7 µM,3%
same,growth inhibition,[6]; [16],4%
same,growth inhibition,[6]; at 11.0 µM,4%
same,growth inhibition,[6]; at 33.0 µM,12%
same,growth inhibition,[6]; [17],16%
same,growth inhibition,[6]; at 50.0 µM,35.7%
same,growth inhibition,[6]; at 100.0 µM,48%
same,growth inhibition,[7]; at 1.2 µM,-1%
same,growth inhibition,[7]; at 3.7 µM,-15%
same,growth inhibition,[7]; at 11.0 µM,-11%
same,growth inhibition,[7]; at 33.0 µM,-19%
same,growth inhibition,[7]; at 100.0 µM,60%
same,growth inhibition,[8]; [16],3%
same,growth inhibition,[8]; [17],-6%
same,growth inhibition,[8]; at 50.0 µM,66.8%
same,growth inhibition,[9]; at 1.2 µM,-2%
same,growth inhibition,[9]; at 3.7 µM,-6%
same,growth inhibition,[9]; at 11.0 µM,-13%
same,growth inhibition,[9]; at 33.0 µM,-1%
same,growth inhibition,[9]; at 100.0 µM,37%
same,growth inhibition,[10]; [16],33%
same,growth inhibition,[10]; [17],-77%
same,growth inhibition,[10]; at 50.0 µM,23.6%
same,growth inhibition,[11]; at 1.2 µM,-7%
same,growth inhibition,[11]; at 3.7 µM,2%
same,growth inhibition,[11]; [16],20%
same,growth inhibition,[11]; at 11.0 µM,10%
same,growth inhibition,[11]; at 33.0 µM,9%
same,growth inhibition,[11]; [17],6%
same,growth inhibition,[11]; at 50.0 µM,49.8%
same,growth inhibition,[11]; at 100.0 µM,29%
same,growth inhibition,[12]; at 1.2 µM,-1%
same,growth inhibition,[12]; at 3.7 µM,-1%
same,growth inhibition,[12]; at 11.0 µM,3%
same,growth inhibition,[12]; at 33.0 µM,20%
same,growth inhibition,[12]; at 100.0 µM,77% (active)
same,growth inhibition,[13]; at 1.2 µM,5%
same,growth inhibition,[13]; at 3.7 µM,4%
same,growth inhibition,[13]; at 11.0 µM,5%
same,growth inhibition,[13]; at 33.0 µM,-13%
same,growth inhibition,[13]; at 100.0 µM,41%
same,growth inhibition,[14]; at 1.2 µM,2%
same,growth inhibition,[14]; at 3.7 µM,7%
same,growth inhibition,[14]; at 11.0 µM,20%
same,growth inhibition,[14]; at 33.0 µM,49%
same,growth inhibition,[14]; at 100.0 µM,90% (active)
same,growth inhibition,[15]; [16],-4%
same,growth inhibition,[15]; [17],-9%
same,growth inhibition,[15]; at 50.0 µM,47%
same,growth inhibition,[1]; at 1.2 µM,3%
same,growth inhibition,[1]; at 3.7 µM,-3%
same,growth inhibition,[1]; at 11.0 µM,3%
same,growth inhibition,[1]; at 33.0 µM,6%
same,growth inhibition,[1]; at 100.0 µM,61%
O=c1c2ccccc2nc(-c2ccc(Cl)cc2)n1O,growth inhibition,[2]; at 1.2 µM,61%
same,growth inhibition,[2]; at 3.7 µM,89% (active)
same,growth inhibition,[2]; at 11.0 µM,96% (active)
same,growth inhibition,[2]; at 33.0 µM,96% (active)
same,growth inhibition,[2]; at 100.0 µM,96% (active)
same,growth inhibition,[4]; at 1.2 µM,60%
same,growth inhibition,[4]; at 3.7 µM,90% (active)
same,growth inhibition,[4]; at 11.0 µM,94% (active)
same,growth inhibition,[4]; at 33.0 µM,94% (active)
same,growth inhibition,[4]; at 100.0 µM,93% (active)
same,growth inhibition,[5]; at 1.2 µM,80% (active)
same,growth inhibition,[5]; at 3.7 µM,93% (active)
same,growth inhibition,[5]; [16],28%
same,growth inhibition,[5]; at 11.0 µM,96% (active)
same,growth inhibition,[5]; at 33.0 µM,95% (active)
same,growth inhibition,[5]; [17],98% (active)
same,growth inhibition,[5]; at 50.0 µM,97% (active)
same,growth inhibition,[5]; at 100.0 µM,95% (active)
same,growth inhibition,[6]; at 1.2 µM,50%
same,growth inhibition,[6]; at 3.7 µM,56%
same,growth inhibition,[6]; [16],10%
same,growth inhibition,[6]; at 11.0 µM,83% (active)
same,growth inhibition,[6]; at 33.0 µM,84% (active)
same,growth inhibition,[6]; [17],97% (active)
same,growth inhibition,[6]; at 50.0 µM,96.7% (active)
same,growth inhibition,[6]; at 100.0 µM,88% (active)
same,growth inhibition,[7]; at 1.2 µM,98% (active)
same,growth inhibition,[7]; at 3.7 µM,98% (active)
same,growth inhibition,[7]; at 11.0 µM,98% (active)
same,growth inhibition,[7]; at 33.0 µM,98% (active)
same,growth inhibition,[7]; at 100.0 µM,98% (active)
same,growth inhibition,[8]; [16],46%
same,growth inhibition,[8]; [17],98% (active)
same,growth inhibition,[8]; at 50.0 µM,96.7% (active)
same,growth inhibition,[9]; at 1.2 µM,21%
same,growth inhibition,[9]; at 3.7 µM,26%
same,growth inhibition,[9]; at 11.0 µM,66%
same,growth inhibition,[9]; at 33.0 µM,73% (active)
same,growth inhibition,[9]; at 100.0 µM,71% (active)
same,growth inhibition,[11]; at 1.2 µM,62%
same,growth inhibition,[11]; at 3.7 µM,75% (active)
same,growth inhibition,[11]; [16],23%
same,growth inhibition,[11]; at 11.0 µM,78% (active)
same,growth inhibition,[11]; at 33.0 µM,82% (active)
same,growth inhibition,[11]; [17],97% (active)
same,growth inhibition,[11]; at 50.0 µM,87.5% (active)
same,growth inhibition,[11]; at 100.0 µM,72% (active)
same,growth inhibition,[12]; at 1.2 µM,92% (active)
same,growth inhibition,[12]; at 3.7 µM,96% (active)
same,growth inhibition,[12]; at 11.0 µM,96% (active)
same,growth inhibition,[12]; at 33.0 µM,96% (active)
same,growth inhibition,[12]; at 100.0 µM,96% (active)
same,growth inhibition,[13]; at 1.2 µM,72% (active)
same,growth inhibition,[13]; at 3.7 µM,90% (active)
same,growth inhibition,[13]; at 11.0 µM,93% (active)
same,growth inhibition,[13]; at 33.0 µM,92% (active)
same,growth inhibition,[13]; at 100.0 µM,94% (active)
same,growth inhibition,[14]; at 1.2 µM,96% (active)
same,growth inhibition,[14]; at 3.7 µM,96% (active)
same,growth inhibition,[14]; at 11.0 µM,97% (active)
same,growth inhibition,[14]; at 33.0 µM,96% (active)
same,growth inhibition,[14]; at 100.0 µM,95% (active)
same,growth inhibition,[15]; [16],48%
same,growth inhibition,[15]; [17],98% (active)
same,growth inhibition,[15]; at 50.0 µM,96.1% (active)
same,growth inhibition,[1]; at 1.2 µM,94% (active)
same,growth inhibition,[1]; at 3.7 µM,96% (active)
same,growth inhibition,[1]; at 11.0 µM,97% (active)
same,growth inhibition,[1]; at 33.0 µM,96% (active)
same,growth inhibition,[1]; at 100.0 µM,95% (active)
